From PubChem BioAssay (NCI)
About 83,000 compounds went through this panel and 20% of them were active in at least one assay; those are over-represented in the sample as a whole.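 How to read the values: 0–100, growth inhibition (40 = 60% inhibited); 0, no net growth; -100 to 0, cell death (-40 = 40% of starting cells died; -100 = all dead).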 Values without a mark were called inactive. The source made the active and inactive calls. The calls were made as follows: active = growth percent below 10; inactive = the rest.

Assays:
Assay in all cases: NCI-60 one-dose screen, 48 h (100 = growth as untreated, 0 = no growth, -100 = all killed)
Conditions in all cases: 10 µM unless noted
SK-MEL-2 melanoma = test system: SK-MEL-2 melanoma
EKVX NSCLC = test system: EKVX NSCLC
SN12C renal = test system: SN12C renal
UO-31 renal = test system: UO-31 renal
TK-10 renal = test system: TK-10 renal
ACHN renal = test system: ACHN renal
CAKI-1 renal = test system: CAKI-1 renal
A498 renal = test system: A498 renal
CCRF-CEM leukemia = test system: CCRF-CEM leukemia
RPMI-8226 leukemia = test system: RPMI-8226 leukemia
OVCAR-8 ovarian = test system: OVCAR-8 ovarian
OVCAR-5 ovarian = test system: OVCAR-5 ovarian
OVCAR-4 ovarian = test system: OVCAR-4 ovarian
SK-OV-3 ovarian = test system: SK-OV-3 ovarian
IGROV1 ovarian = test system: IGROV1 ovarian
OVCAR-3 ovarian = test system: OVCAR-3 ovarian
HS 578T breast = test system: HS 578T breast
NCI/ADR-RES ovarian = test system: NCI/ADR-RES ovarian
SR leukemia = test system: SR leukemia

Row | SMILES | growth (SK-MEL-2 melanoma) | growth (EKVX NSCLC) | growth (SN12C renal) | growth (UO-31 renal) | growth (TK-10 renal) | growth (ACHN renal) | growth (CAKI-1 renal) | growth (A498 renal) | growth (CCRF-CEM leukemia) | growth (RPMI-8226 leukemia) | growth (OVCAR-8 ovarian) | growth (OVCAR-5 ovarian) | growth (OVCAR-4 ovarian) | growth (SK-OV-3 ovarian) | growth (IGROV1 ovarian) | growth (OVCAR-3 ovarian) | growth (HS 578T breast) | growth (NCI/ADR-RES ovarian) | growth (SR leukemia)
1 | C[C@H]1[C@H]2[C@H]3CC[C@@H]4[C@@]5(C)C/C(=C/c6cccnc6)C(=O)C(C)(C)[C@@H]5CC[C@@]4(C)[C@]3(C)CC[C@]23CO[C@]1(C)[C@@H](C(=O)/C=C\c1cccnc1)C3 | -25.5% (active) | -1.58% (active) | -17.7% (active) | -97.3% (active) | -14.5% (active) | -22.2% (active) | 9.32% (active) | -59.1% (active) | 17.9% | 5.06% (active) | -13.6% (active) | -4% (active) | 18.6% | 58.9% | 1.25% (active) | -43.7% (active) | 11.2% | 2.97% (active) | –
2 | O=C(Nc1cccc(C(F)(F)F)c1)Nc1cccc(C(F)(F)F)c1 | -28.5% (active) | 13.8% | 2.57% (active) | 4.46% (active) | -0.607% (active) | 5.92% (active) | 16.4% | -18.2% (active) | 2.44% (active) | -10.5% (active) | – | 25.3% | 23.9% | -15.3% (active) | 26.8% | 14.4% | 8.56% (active) | 7.46% (active) | -22.6% (active)
3 | COC(=O)c1ccc(C2Nc3ccc(S(=O)(=O)Nc4ccc(C)c(C)c4)cc3C3OCCC23)cc1 (stereo not drawn) | 93.4% | 57.9% | 85.3% | 74.9% | 90.4% | 89.4% | 75% | 74.3% | 74.2% | – | 92% | 95.7% | 82.8% | 92% | 84.4% | 79.1% | 100% | 88.5% | –
4 | O=C1/C(=C/c2ccc(Br)cc2)C=C(c2ccccc2)N1CCc1ccccc1 | 66% | 40.1% | 50.1% | 45% | 12.6% | 13% | 64.3% | 50.8% | 101% | 101% | 17.7% | 66% | -17.1% (active) | 15.4% | 41.9% | 42.1% | 22.8% | 27.8% | 58.6%
5 | Cn1c(I)c(C#C[Si](C)(C)C)c(=O)n(C(=O)c2ccccc2)c1=O | 81% | 91.2% | 51% | -78.4% (active) | 43.6% | 11.5% | 40.9% | 105% | -57.5% (active) | -9.86% (active) | -20.6% (active) | 60.9% | 39.5% | 101% | – | 14.2% | 41% | 88.1% | –
6 | CCOc1c(C#N)nnc2c(C#N)c(NC(=O)c3ccccc3)nn12 | 112% | 93.8% | 100% | 86.3% | 116% | 98.4% | 93.7% | 93.4% | 102% | 111% | 93.8% | 102% | 110% | 97.1% | 101% | 106% | 99.8% | 100% | –
7 | O=C(Nc1ccc(-n2cc(-c3ccncc3)c(-c3ccc(Cl)c(O)c3)n2)cc1)N1CCOCC1 | 110% | 102% | 99.2% | 75.6% | 117% | 97.6% | 105% | 121% | 112% | 106% | 105% | 101% | 104% | 96.4% | 97.3% | 109% | 105% | 106% | –
8 | Cc1cc(N2CCCC2)nc(NCc2cc(Nc3ccnc4cc(Cl)ccc34)ccc2F)n1 | -79.6% (active) | 11.1% | -58.8% (active) | -59.1% (active) | -56.7% (active) | -72.3% (active) | 28.5% | -25.2% (active) | -32.1% (active) | -44.2% (active) | -54.5% (active) | -11.8% (active) | -14.9% (active) | 26.8% | -18.4% (active) | -86.9% (active) | -34.5% (active) | -33.7% (active) | -28.1% (active)
9 | Cc1ccc(C(=O)CSc2nc(-c3ccc(Br)cc3)c(C#N)c(=O)[nH]2)cc1 | 106% | 106% | 99.5% | 88.5% | 103% | 110% | 87.2% | 65.1% | 105% | 101% | 88.8% | 105% | 85.9% | 104% | 99.3% | 99.7% | 93% | 97.5% | –
10 | CCN1C(=O)N(CC)C2C1NN=c1s/c(=C\c3cccs3)c(=O)n12 (stereo not drawn) | 42% | 60.6% | 29.7% | 50.2% | 5.35% (active) | 42.2% | 35.4% | -12.4% (active) | 26.6% | 37.7% | 16.9% | 41.3% | 53.2% | 45.6% | 27.4% | -17.5% (active) | 22.5% | -16.5% (active) | –
11 | O=S(=O)(Nc1cccc(Cl)c1)c1ccc(-c2cnc(C3CC3)o2)cc1 | 58.8% | 35.1% | 39.7% | 35.5% | 45.9% | 37.1% | 29.8% | -3.4% (active) | 12.8% | 17.8% | 33.5% | 37.2% | 41.7% | 34.3% | 26.4% | -9.95% (active) | 1.3% (active) | 18.9% | –
12 | COc1cccc(-c2nn(-c3ccccc3)cc2-c2ccnc(NCCNC(=O)Nc3ccccc3)c2)c1 | 46.8% | 71.1% | 54% | 39% | 73.8% | 68.9% | 64.9% | 43.8% | 54.7% | 39.5% | 38% | 92.4% | 53.9% | 58% | 65.4% | 55.8% | 31.4% | 34.8% | -10.6% (active)
13 | O=c1c2cc(F)ccc2sc2c(NCCN3CCCCC3)nc3ccccc3c12 | 98.7% | 61% | 48.6% | 27.1% | 77.7% | 42.7% | 38.6% | 61.6% | 44.3% | – | 57.6% | 69.3% | 50.7% | 78.8% | 27.3% | 31.5% | 56% | 67.1% | –
14 | CCCCCCCCCOc1c(OC)cc(C2CC(=O)Nc3c2c(C)nn3-c2nc3ccccc3[nH]2)cc1OC (stereo not drawn) | -40.4% (active) | -83.5% (active) | -33.3% (active) | -95.5% (active) | 4.51% (active) | -24.6% (active) | -73.2% (active) | -35.3% (active) | 19.1% | 10.1% | -1.61% (active) | -68.7% (active) | 1.92% (active) | -62.7% (active) | -51.1% (active) | -63.3% (active) | -23% (active) | -1.8% (active) | –
15 | Cc1cc(=O)[nH]c(N=Nc2c(O)[nH]c3ccccc23)n1 | 103% | 111% | 102% | 84.9% | 112% | 101% | 96.1% | 127% | 94.6% | 105% | 104% | 105% | 118% | 112% | 92.8% | 112% | 122% | 108% | –
16 | CCN(CC)CCCCCCNc1cc(OC)c(Cl)c2cccnc12 | 92.4% | 85.6% | 67.7% | 51.8% | 85.3% | 82.5% | 84.6% | 45.3% | 84.7% | 75.3% | 84.9% | 83% | 73.6% | 92.5% | 86.6% | 66.9% | 58.8% | 79.3% | 42.2%
17 | CCN1CCN(c2cc(C)nc(NCc3cc(Nc4ccnc5cc(Cl)ccc45)ccc3F)n2)CC1 | 104% | 59.6% | 64.3% | 69.1% | 99.8% | 34.9% | 87.8% | 36.2% | 16.6% | 74.4% | 69.6% | 56% | 50.5% | 87.5% | 59.1% | 101% | 71.4% | 82.8% | -18.4% (active)
